DAX1 inh: DAX1 (NR0B1) inhibitors, primary screen, cell-based, HEK293, Gal4-DAX1, luciferase luminescence; Nuclear receptor subfamily 0 group B member 1 (Homo sapiens), P51843; HEK293 Gal4-DAX1 luciferase reporter; inhibition, % at 6.75 µM; hit rate 0.99% among 340,000; AID 504766, 2011;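 active = inhibition above the mean over all tested compounds plus 3 SD, cut at about 4.2% in these data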;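 note: inhibition shows as a rise in luminescence from relieved DAX1 repression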
HSF1 inh: HSF1 inhibitors in luciferase reporter cells, primary screen, cell-based, NIH3T3, luminescence; NIH3T3-HGL HSE-luciferase, MG132-induced, luminescence 8 h; stronger effect = lower value; activity change, negative = inhibition, % at 7.5 µM (by protocol); hit rate 0.77% among 300,000; AID 2098, 2009;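 active = more than half of replicate wells show activity change below -50%, luminescence cut by over half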;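 note: luciferase reports HSF-1 transcriptional activity via heat shock element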
FXN GAA850 act: FXN promoter activators, primary screen, cell-based, luciferase luminescence, HEK293 lucGAA850 | HEK293 lucGAA850 FXN promoter luciferase reporter, 24 h; percent of 10 µM SAHA response | activation, % at 6 µM | hit rate 0.56% among 360,000 | AID 540364, 2011;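 active = activation above the average of all compounds screened plus 3 SD, cutoff fixed separately per campaign, cut at about 7.5% in these data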
AHR activator: AHR activators, primary screen, cell-based, luminescence, luciferase reporter, human | Aryl hydrocarbon receptor (Homo sapiens), P35869 | AHR-responsive luciferase reporter cells | activation, % at 5 µM | hit rate 2.5% among 320,000 | AID 2796, 2010; in the data active = activation above about 47%
Target sequence (P35869 whole entry, looked up): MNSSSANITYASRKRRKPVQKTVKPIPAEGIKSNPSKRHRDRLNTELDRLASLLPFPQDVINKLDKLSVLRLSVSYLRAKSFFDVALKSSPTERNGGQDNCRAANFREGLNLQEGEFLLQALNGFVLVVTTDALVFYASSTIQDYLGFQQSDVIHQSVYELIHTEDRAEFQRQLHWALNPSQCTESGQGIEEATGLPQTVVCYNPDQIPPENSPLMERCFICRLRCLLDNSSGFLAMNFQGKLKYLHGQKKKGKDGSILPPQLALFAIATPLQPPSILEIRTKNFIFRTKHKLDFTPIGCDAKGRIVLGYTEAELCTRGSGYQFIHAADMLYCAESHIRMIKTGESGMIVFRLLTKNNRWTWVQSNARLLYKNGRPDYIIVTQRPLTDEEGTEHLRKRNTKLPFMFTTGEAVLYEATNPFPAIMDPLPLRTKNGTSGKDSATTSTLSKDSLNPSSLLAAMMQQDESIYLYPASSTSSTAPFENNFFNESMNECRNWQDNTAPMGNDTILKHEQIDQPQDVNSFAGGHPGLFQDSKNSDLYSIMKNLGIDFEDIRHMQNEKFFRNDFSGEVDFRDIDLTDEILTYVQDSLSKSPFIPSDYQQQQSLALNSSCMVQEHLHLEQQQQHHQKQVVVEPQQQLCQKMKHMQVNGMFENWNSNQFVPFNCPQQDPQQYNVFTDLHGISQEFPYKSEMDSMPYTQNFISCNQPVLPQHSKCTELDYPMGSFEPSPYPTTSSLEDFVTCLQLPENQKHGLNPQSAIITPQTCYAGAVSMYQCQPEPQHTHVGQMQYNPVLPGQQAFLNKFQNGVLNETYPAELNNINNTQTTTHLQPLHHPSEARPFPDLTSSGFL
HSF-1 act: HSF-1 activators, primary screen, NIH3T3-HGL cells, MG132 stress, luminescence, single point; NIH3T3-HGL HSF-1 luciferase reporter, 8 h; 100% = twice DMSO control signal; AID 504408, 2011; hit rate 1.7% among 300,000; activation, % at 9 µM;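 active = mean replicate activation of at least 50% with a set share of replicates each reaching 50%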
Hits are given with their value; n = inactive; u = inconclusive; x = no result shown. Hits are enriched below; roughly 5.4% of the tested compounds scored in any of these assays.

SMILES	DAX1 inh	HSF1 inh	FXN GAA850 act	AHR activator	HSF-1 act
O=C(Cn1ncc(Cl)c(Cl)c1=O)N1CCN(Cc2ccccc2)CC1	n	n	n	x	54.9
O=C(NCc1cccs1)C1CC(=O)N(Cc2ccccc2)C1 (centres undefined)	n	x	n	n	x
Cc1ccn2c(NC3CCCC3)c(-c3ccccn3)nc2c1	n	n	n	77.1	n
CCN(CC)CCCNC(=O)Cn1cnc2sc(C)c(S(=O)(=O)N3CCC(C)CC3)c2c1=O	n	n	n	n	n
O=C1c2ccccc2NC(c2ccco2)N1O (centres undefined)	4.4	n	n	n	n
COc1ccc2cc(-c3ccccc3)ncc2c1	n	n	n	n	74.9
COc1ccc(CC(N)c2csc(NC(=O)Nc3ccccc3C(C)C)n2)cc1 (centres undefined)	x	x	n	x	x
CCc1nnc(NC(=O)c2cc(-c3ccncc3)nc3ccccc23)s1	n	n	n	62	n
c1ccc2oc(SCc3cn4ccccc4n3)nc2c1	n	n	n	n	64
O=C(NCc1cccnc1)c1cccc(OC2CCN(Cc3ccc(CO)o3)CC2)c1	n	n	n	n	n
Cc1cc(C)nc(SC(C(=O)O)c2ccccc2)n1 (centres undefined)	n	n	n	n	n
COc1ccc(-c2cc(=O)c3cc(F)ccc3[nH]2)cc1	n	n	n	n	n
CC(C)NC(=O)c1cc2ccccc2o1	5.1	n	n	n	n
Oc1ccccc1/C=C/c1noc(-c2ccccc2O)n1	7.5	n	n	66.1	n
COc1ccccc1Nc1nc(N)nc(CSc2ncccn2)n1	n	n	n	n	n
O=C(CSc1nc2[nH]ncc2c(=O)[nH]1)Nc1cc(C(F)(F)F)ccc1Cl	n	x	n	x	x
Cc1nc(CSc2ccc(Cl)cc2)cs1	n	n	n	n	51.0
O=C(CCc1ccccc1)NNC(=O)c1ccccc1Br	5.0	n	n	n	n
O=S(Cc1ccc(Cl)cc1)c1ccccc1 (centres undefined)	n	x	n	x	x
CC(=O)N1c2ccc3ccccc3c2C2C=CCC2C1c1ccc(Br)cc1 (centres undefined)	x	x	x	85.0	x
O=[N+]([O-])c1cc(Cl)ccc1NCCNS(=O)(=O)c1ccccc1	n	n	n	n	55
COc1ccc(N(CC(=O)NCCC2=CCCCC2)S(=O)(=O)c2c(C)[nH]c(=O)[nH]c2=O)cc1	n	n	n	n	n
COc1ccc(/C=C2\SC(=S)N(N3C(=O)CCC3=O)C2=O)cc1O	4.4	n	n	n	n
CC(C)CCN1C(Nc2ccccc2)=NC[C@@H]1CC(C)C	n	n	n	n	n
COc1ccc(C2Nc3cc(OC)ccc3-n3cccc32)cc1 (centres undefined)	n	n	n	60	n
SMILES	DAX1 inh	HSF1 inh	FXN GAA850 act	AHR activator	HSF-1 act
CCOC(=O)c1cc(C)n(CCc2ccccc2)c1C	n	n	n	n	n
CC(=O)N1CCN(C(=O)CNC(=O)c2ccc(Br)o2)CC1	n	n	n	n	n
Cc1ccc2[nH]c3c(c2c1)CCN(C)C3	n	-71	n	n	n
Cc1ccc(OCc2cc(C(=O)N(C)CCc3ccccn3)no2)cc1C	n	n	n	n	n
C=CCNc1ncnc2c1ncn2[C@H]1CN(Cc2ccco2)C[C@@H](CO)O1	x	x	n	x	x
O=C1NC(Cc2ccccc2)c2nc3ccc(Cl)cc3c(=O)n2-c2ncccc21 (centres undefined)	n	x	n	x	x
S=C(NCc1ccco1)Nc1ccc(Cl)c(Cl)c1	n	n	n	n	n
CCN(C(=O)CSc1nc(C)c(C)c(C)n1)C1CCS(=O)(=O)C1 (centres undefined)	n	x	n	n	x
CN(C(=O)COc1cc(=O)n(C)c2ccccc12)c1ccc(Cl)cc1	n	n	n	n	n
Cc1n[nH]c(C)c1S(=O)(=O)Nc1ccc2c(c1)OCCO2	n	-62	n	n	n
COc1ccc(C2(C)NC(=O)N(CC(=O)Nc3ccc4c(c3)OCO4)C2=O)cc1OC (centres undefined)	n	n	n	n	n
CCCCn1c(N)c(N(CCOC)C(=O)c2cc(-c3ccccc3)nc3ccccc23)c(=O)[nH]c1=O	7.0	n	n	n	n
CC(=O)c1ccc(NC(=S)N2C(C)CCCC2C)cc1 (centres undefined)	x	n	x	n	59
Cc1ccc(CNC(=O)CCCOc2cc(=O)n(C)c3ccccc23)o1	6.4	n	n	n	n
CCCOc1ccc(N2C(=O)CC(N3CCN(C(=O)c4ccco4)CC3)C2=O)cc1 (centres undefined)	n	n	n	n	n
C/C(=N\N=C(N)N)c1cccc([N+](=O)[O-])c1	n	n	n	n	n
Cn1c(=NC(=O)COc2ccccc2)sc2ccccc21	4.7	n	n	n	u
COc1ccc(NC(=O)CSc2nnc(-c3ccco3)n2N)cc1Cl	n	n	n	n	n
O=C1Cc2ccccc2C(=O)N1c1ccccc1	n	n	n	n	n
CC(=O)Nc1c(Cl)cc(Cl)c2c1Cc1cc(Cl)ccc1-2	n	x	n	x	x
O=[N+]([O-])c1ccc(N2CCCCCC2)c([N+](=O)[O-])c1	n	n	n	n	76.6
CCn1c(/C=N/c2nc3ccccc3n2C)nc2ccccc21	n	n	n	n	n
CC(=O)Nc1ccc(NC(=O)CN(c2ccc(C34CC5CC(CC(C5)C3)C4)cc2)S(C)(=O)=O)cc1	n	n	9.5	n	n
CC(=O)c1cc2c(cc1NC(=O)CSc1nc3ccccc3o1)OCO2	n	n	n	n	86
Cc1ccc(Cc2c(C)nc3nc(SCC(=O)NCCCN4CCCCCC4)nn3c2C)cc1	x	n	x	n	n
SMILES	DAX1 inh	HSF1 inh	FXN GAA850 act	AHR activator	HSF-1 act
COc1ccc(Cl)cc1NS(=O)(=O)c1c(C)[nH]c(C)c1C(=O)N1CCCCC1	n	n	n	n	n
O=C(c1cc(C2CCCCN2C(=O)CCCc2ccccc2)on1)N1CCOCC1 (centres undefined)	x	x	n	x	x
Nc1[nH]nc2c1NN(c1ccc(Cl)cc1Cl)N2	n	n	n	75	n
O=C(CC1Oc2ccccc2NC1=O)NCc1ccc(Cl)cc1 (centres undefined)	4.4	n	n	n	n
S=C(Nc1ccc2c(c1)OCO2)NC1CCN(Cc2ccccc2)CC1	4.7	n	n	n	n
Cc1ccc(NC(=O)c2cc3ccccc3o2)cc1Cl	6.8	n	n	x	n
CCOC(=O)CC1CCCCN1Cc1cn[nH]c1-c1ccc(F)cc1F (centres undefined)	4.7	n	n	n	n
O=C(O)c1ccccc1Oc1ccc(Oc2ccccc2)cc1	n	n	n	n	n
COc1ccc2oc(C(=O)OCC(=O)N(C)C3CCCCC3)c(C)c2c1	n	n	n	n	n
COc1ccc(NC(=O)COc2ccccc2Cc2ccccc2)cc1S(N)(=O)=O	n	n	n	n	81

Bioassay records from PubChem.
